Results on 39 compounds are retold here after PubChem BioAssay (NCI).

Molecules are shown by their SMILES. The panel holds about 79,000 compounds, 15% with a hit somewhere; the sample as a whole holds those more often. Unmarked numbers belong to inactive results. Active and inactive are the calls of the source. Cut-off read from the data, not from the text of the source: active = growth inhibition above about 70%; inactive = the rest.

One assay in a line: NCI Yeast Anticancer Drug Screen. Data for the sgs1 mgt1 strain (AID 161).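 Note: 0% = growth of cultures given vehicle only.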 Conditions: S. cerevisiae sgs1 mgt1 strain, at 5.0 µM (retest, dose inferred, filed as 0.5), hits give high values. In short, it runs like this: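 Mutant yeast exposed to compound; growth scored against vehicle-only wells.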
On to `CC(CC(C#CCN(C)C)N(C)C)CC(C)(C)C` (stereo not drawn), for which the growth inhibition was 3%.

On to `CCCCCCCCCCNC(=O)C[n+]1cccc(C(=O)NCc2ccccc2)c1`, for which the growth inhibition was 5%.

Regarding `Cc1ccc(N2C(N)=C(C#N)C(C#N)(C#N)C2c2ccccc2)cc1` (stereo not drawn), the growth inhibition was 20%.

As for `O=[N+]([O-])c1cccc(Cl)c1C(Nc1nncs1)Nc1nncs1`, the growth inhibition is 10%.

For `CCCC(C(=O)OCCNC1CCCCC1)c1ccccc1` (stereo not drawn), the growth inhibition is 0%.

`BrCc1ccc([Si](c2ccccc2)(c2ccccc2)c2ccc(CBr)cc2)cc1`: the growth inhibition is -15%.

`CCCCC(O)(c1ccccc1)C(O)(c1ccccc1)c1c(F)c(F)c(F)c(F)c1F` (stereo not drawn): the growth inhibition was -5%.

`C/C=C\C=N\NC(N)=S`: the growth inhibition was 3%.

As for `NCCc1ccc2oc3cc(=O)c4ccccc4c-3nc2c1`, the growth inhibition was 7%.

Turning to `CC(C)=CCc1ccc(O)cc1`, the growth inhibition is -13%.

Regarding `CCCCCCCCCCCCCC/[N+]([O-])=C/c1ccc([N+](=O)[O-])o1`, the growth inhibition was 8%.

For the compound `Fc1ccc(CSC(=S)Nc2ccc(Br)cc2)cc1`, the growth inhibition was 11%.

`C/C(=N\NC(=S)N1CCN(C2CCCCC2)CC1)c1ccccn1`: the growth inhibition is -4%.

Regarding `Cc1ccccc1N=Nc1sc(N)nc1-c1ccccc1`, the growth inhibition was -2%.

With `CN(c1ccc(C(N)=O)cc1)c1c(O)c2ccccc2[nH]c1=O`, the growth inhibition is 1%.

For the compound `Fc1ccc(CSC(=S)Nc2cccc(C(F)(F)F)c2)cc1`, the growth inhibition was 12%.

Regarding `COc1ccccc1C(C)c1ccc2ccccc2c1C(=O)O` (stereo not drawn), the growth inhibition is 1%.

Turning to `CNC(=O)OCc1c(-c2ccccc2)c(-c2ccccc2)n(-c2ccc(OC)cc2)c1COC(=O)NC`, the growth inhibition was 20%.

Turning to `Cc1cc(SCC(=O)c2ccc(Cl)cc2)cc(C)[o+]1`, the growth inhibition was -2%.

For the compound `Cn1cnc([N+](=O)[O-])c1Sc1nc2ccccc2s1`, the growth inhibition was 51%.

Regarding `CCOC(=S)SSC(=S)NCCNC(=S)SSC(=S)OCC`, the growth inhibition was 13%.

For the compound `Cc1nc(C)c(C(=O)NNC(=O)C[N+](C)(C)C)cc1C(=O)NNC(=O)C[N+](C)(C)C`, the growth inhibition was -36%.

`CC/C(=C(\CC)c1ccc(O)c(CN(CC)CC)c1)c1ccc(OC)cc1`: the growth inhibition is -31%.

Consider `CC(C)N(C(=O)CC1(O)CCCCC1)C(C)C`, for which the growth inhibition was 1%.

For `CCCCN(CCCC)CC(O)c1cc(-c2ccc(Cl)cc2)nc2cc(C)ccc12` (stereo not drawn), the growth inhibition was 11%.

Consider `C/C(=C\c1ccccc1Cl)c1ccccn1`, for which the growth inhibition is 6%.

`O=C(OC1C2CCC2C2CC21)c1cc([N+](=O)[O-])cc([N+](=O)[O-])c1` (stereo not drawn): the growth inhibition is 32%.

As for `O=c1[nH]c2c([N+](=O)[O-])cc(Cl)cc2nc1/C=C(\O)c1ccc(F)cc1`, the growth inhibition was 3%.

On to `CC(=O)N[C@H]1CC[C@H]2[C@@H]3CCC4=CC(=O)CC[C@]4(C)[C@H]3CC[C@]12C`, for which the growth inhibition is 10%.

Take `CC12OC(=O)C(C(N)=O)=C1C=C(c1ccccc1)CC2c1ccccc1` (stereo not drawn): the growth inhibition is -5%.

Consider `Cn1c2nc(-[n+]3ccccc3)nc-2c([O-])n(C)c1=O`, for which the growth inhibition is -1%.

Consider `COc1cc(NCCCCCCCC2CCCCN2)c2ncccc2c1` (stereo not drawn), for which the growth inhibition was 11%.

As for `Nc1ncnc(N2CCOCC2)c1N`, the growth inhibition was 3%.

Take `CCCCCCCCCCCCNCC(=O)O`: the growth inhibition was 3%.

Consider `O=C(O)C1C2CC3CC(C2)CC1C3` (stereo not drawn), for which the growth inhibition was 7%.

With `CC(=O)OC1CCC2(C)C(=CCC3C2CCC2(C)C3CC(C(N)=O)C2C(C)=O)C1` (stereo not drawn), the growth inhibition was 6%.

As for `CC1(C)CC(=N/O)/C(=N/O)C(=N\NC(N)=S)/C1`, the growth inhibition is 1%.

As to `CCCCCCCCCCCCCCCCCC1=NCCN1`, the growth inhibition was 1%.

With `O=c1c2ccccc2c2ccccc2c(=O)n1-c1cc2c3ccccc3ccc2c2ccccc12`, the growth inhibition is -4%.

The assay is the same for the next values; noted with them: S. cerevisiae sgs1 mgt1 strain, at 50.0 µM (retest, dose inferred, filed as 5.0), hits give high values.
`CC(CC(C#CCN(C)C)N(C)C)CC(C)(C)C` (stereo not drawn): the growth inhibition is 5%.

Regarding `CCCCCCCCCCNC(=O)C[n+]1cccc(C(=O)NCc2ccccc2)c1`, the growth inhibition was 100% (active).

For `Cc1ccc(N2C(N)=C(C#N)C(C#N)(C#N)C2c2ccccc2)cc1` (stereo not drawn), the growth inhibition was 51%.

As for `O=[N+]([O-])c1cccc(Cl)c1C(Nc1nncs1)Nc1nncs1`, the growth inhibition is 67%.

For the compound `CCCC(C(=O)OCCNC1CCCCC1)c1ccccc1` (stereo not drawn), the growth inhibition is 37%.

Turning to `BrCc1ccc([Si](c2ccccc2)(c2ccccc2)c2ccc(CBr)cc2)cc1`, the growth inhibition is -18%.

Regarding `CCCCC(O)(c1ccccc1)C(O)(c1ccccc1)c1c(F)c(F)c(F)c(F)c1F` (stereo not drawn), the growth inhibition was 98% (active).

`C/C=C\C=N\NC(N)=S`: the growth inhibition was 6%.

As for `NCCc1ccc2oc3cc(=O)c4ccccc4c-3nc2c1`, the growth inhibition is 46%.

On to `CC(C)=CCc1ccc(O)cc1`, for which the growth inhibition is 98% (active).

For the compound `CCCCCCCCCCCCCC/[N+]([O-])=C/c1ccc([N+](=O)[O-])o1`, the growth inhibition is 70% (active).

Turning to `Fc1ccc(CSC(=S)Nc2ccc(Br)cc2)cc1`, the growth inhibition is 99% (active).

On to `C/C(=N\NC(=S)N1CCN(C2CCCCC2)CC1)c1ccccn1`, for which the growth inhibition was 98% (active).

As to `Cc1ccccc1N=Nc1sc(N)nc1-c1ccccc1`, the growth inhibition is 95% (active).

In the case of `CN(c1ccc(C(N)=O)cc1)c1c(O)c2ccccc2[nH]c1=O`, the growth inhibition was 51%.

As for `Fc1ccc(CSC(=S)Nc2cccc(C(F)(F)F)c2)cc1`, the growth inhibition was 100% (active).

In the case of `COc1ccccc1C(C)c1ccc2ccccc2c1C(=O)O` (stereo not drawn), the growth inhibition is 90% (active).

For `CNC(=O)OCc1c(-c2ccccc2)c(-c2ccccc2)n(-c2ccc(OC)cc2)c1COC(=O)NC`, the growth inhibition was 98% (active).

Turning to `Cc1cc(SCC(=O)c2ccc(Cl)cc2)cc(C)[o+]1`, the growth inhibition is 93% (active).

In the case of `Cn1cnc([N+](=O)[O-])c1Sc1nc2ccccc2s1`, the growth inhibition is 97% (active).

Take `CCOC(=S)SSC(=S)NCCNC(=S)SSC(=S)OCC`: the growth inhibition is 86% (active).

On to `Cc1nc(C)c(C(=O)NNC(=O)C[N+](C)(C)C)cc1C(=O)NNC(=O)C[N+](C)(C)C`, for which the growth inhibition was -29%.

For the compound `CC/C(=C(\CC)c1ccc(O)c(CN(CC)CC)c1)c1ccc(OC)cc1`, the growth inhibition is 92% (active).

Regarding `CC(C)N(C(=O)CC1(O)CCCCC1)C(C)C`, the growth inhibition is -11%.

With `CCCCN(CCCC)CC(O)c1cc(-c2ccc(Cl)cc2)nc2cc(C)ccc12` (stereo not drawn), the growth inhibition was 99% (active).

In the case of `C/C(=C\c1ccccc1Cl)c1ccccn1`, the growth inhibition was 71% (active).

As to `O=C(OC1C2CCC2C2CC21)c1cc([N+](=O)[O-])cc([N+](=O)[O-])c1` (stereo not drawn), the growth inhibition is 99% (active).

As for `O=c1[nH]c2c([N+](=O)[O-])cc(Cl)cc2nc1/C=C(\O)c1ccc(F)cc1`, the growth inhibition was 54%.

Consider `CC(=O)N[C@H]1CC[C@H]2[C@@H]3CCC4=CC(=O)CC[C@]4(C)[C@H]3CC[C@]12C`, for which the growth inhibition is -10%.

`CC12OC(=O)C(C(N)=O)=C1C=C(c1ccccc1)CC2c1ccccc1` (stereo not drawn): the growth inhibition was 67%.

Consider `Cn1c2nc(-[n+]3ccccc3)nc-2c([O-])n(C)c1=O`, for which the growth inhibition was 39%.

Consider `COc1cc(NCCCCCCCC2CCCCN2)c2ncccc2c1` (stereo not drawn), for which the growth inhibition was 98% (active).

As for `Nc1ncnc(N2CCOCC2)c1N`, the growth inhibition is 0%.

Take `CCCCCCCCCCCCNCC(=O)O`: the growth inhibition is 23%.

With `O=C(O)C1C2CC3CC(C2)CC1C3` (stereo not drawn), the growth inhibition was 60%.

For the compound `CC(=O)OC1CCC2(C)C(=CCC3C2CCC2(C)C3CC(C(N)=O)C2C(C)=O)C1` (stereo not drawn), the growth inhibition was 75% (active).

In the case of `CC1(C)CC(=N/O)/C(=N/O)C(=N\NC(N)=S)/C1`, the growth inhibition was 63%.

Consider `CCCCCCCCCCCCCCCCCC1=NCCN1`, for which the growth inhibition was 98% (active).

Consider `O=c1c2ccccc2c2ccccc2c(=O)n1-c1cc2c3ccccc3ccc2c2ccccc12`, for which the growth inhibition is 9%.
